Growth data for 40 compounds are collected here from PubChem BioAssay (NCI).

Each structure is given as a SMILES string. Compounds without any hit were thinned out: in the full panel of roughly 83,000, 20% have a hit.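 In brief: 96-well plates, 48 h treatment, single concentration, percent growth endpoint.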 Values without a mark were called inactive. Activity calls are given as the source filed them. The calls were made as follows: active = growth percent below 10; inactive = the rest.

The subject of the assay is HL-60(TB) leukemia. As to the kind of experiment: NCI-60 one-dose screen, 48 h (100 = growth as untreated, 0 = no growth, -100 = all killed). As to conditions: 10 µM unless noted.
Regarding `COc1ccc(Oc2ccc(/C=N/NC(=O)CSc3nc4ccccc4c(=O)n3-c3ccc(Cl)cc3)cc2)cc1`, the growth is 104%.
On to `C[C@]12CC[C@H]3[C@@H](CC=C4C[C@@H](O)CC[C@@]43C)[C@@H]1CC[C@@H]2[C@](C)(O)CCc1cccnc1`, for which the growth was 47.6%.
The value for `O=C(NCCNc1cc(-c2cn(-c3ccccc3)nc2-c2cccc(O)c2)ccn1)Nc1ccc(Cl)c(C(F)(F)F)c1` was 84.2%; that for `CC(C)C[C@@H]1N[C@@]2(C(=O)Nc3ccccc32)[C@@H](c2ccc(F)cc2)[C@@H]1C(=O)c1ccc(O)cc1` was 105%.
`Cc1ccc(/C=C/c2nn3c(-c4ccco4)nnc3s2)cc1C`: the growth was 91.4%.
The figure for `Cn1cc(-c2cc3ncnc(Nc4ccc(NC(=O)Nc5cc(C(C)(C)C)on5)cc4)c3s2)cn1` is 13.6%; for `CN1CCN(Cc2ccc(NC(=O)c3cncc(C#Cc4cnc5ccc(OCC(C)(C)O)nn45)c3)cc2C(F)(F)F)CC1` it is 1.93% (active); for `N/C(=N\OC(=O)CSc1nc2ccccc2s1)c1ccc(Cl)cc1` it is 108%.
As to `CN1C(=O)N(C)C2C1NN=c1s/c(=C\c3ccccn3)c(=O)n12` (stereo not given), the growth was 101%.
With `O=C(Nc1cccc(Cl)c1)Nc1nc2ccc(-c3cccc4ccccc34)cc2s1`, the growth is 66.9%.
The value for `O=C(c1ccc(O)cc1)[C@@H]1CN[C@@]2(C(=O)Nc3ccccc32)[C@H]1c1ccc(F)cc1` was 95.4%; that for `Cc1cc(C)cc(NC2=C(Cl)C(=O)c3nc(C)ccc3C2=O)c1` was 34.5%.
The value for `O=S(=O)(NCCNc1nccc(-n2cnc3ccccc32)n1)c1ccc(Cl)cc1` was 113%.
Turning to `COc1ccc(/C=C/C(=O)c2nnn(-c3ccc(C(=O)O)cc3)c2C)cc1OC`, the growth is 83.2%.
On to `O=C(CSc1nc2ccccc2c(=O)n1-c1ccccc1)Nc1cccc(C(=O)/C=C/c2ccccc2)c1`, for which the growth is 99.1%.
Turning to `Cc1cc2nc3c4cc(Cl)ccc4n(CC(=O)NCCN(C)C)c3nc2cc1C`, the growth was 56%.
The figure for `Cc1ccc(/C=C/CC(=O)Nc2ccc(C(=O)Nc3ccc(F)cc3N)nc2)cn1` is -19.6% (active); for `Cc1nc2ncc(-c3ccc4ncnc(NCc5ccccc5)c4c3)cc2[nH]1` it is 109%.
The figure for `NC(N)=Nc1ccc(Oc2cccc(NC(N)=Nc3ccc(Br)c(C(F)(F)F)c3)c2)cc1` is 17.6%; for `O=C(CSc1nc2sc3c(c2c(=O)n1-c1ccc(Cl)cc1)CCCC3)NNC(=O)Nc1cccc(C(F)(F)F)c1` it is 2.24% (active); for `COc1ccc2c(c1)c(-c1cc(N)n3nc(-c4cn(C)c5ccc(OC)cc45)cc3n1)cn2C` it is 5.19% (active).
`CCOC(=O)c1cccnc1Nc1ccc(NC(=O)Nc2ccc(Cl)c(C(F)(F)F)c2)cc1`: the growth was 29.4%.
The figure for `CCn1c(SCC(=O)Nc2cccc(C(=O)/C=C/c3ccccc3Cl)c2)nc2ccccc2c1=O` is 107%; for `COc1ccc(-n2c(SCC(=O)Nc3ccc(-c4nc5ccccc5[nH]4)cc3)nc3ccccc3c2=O)cc1` it is 45.6%.
On to `O=C(c1ccc(O)cc1)[C@@H]1[C@@H]2CCCN2[C@@]2(C(=O)N(C(=O)c3ccc(F)cc3)c3ccccc32)[C@H]1c1ccc(F)cc1`, for which the growth was 78.6%.
Take `Nc1ncc(-c2ccc(NS(=O)(=O)c3ccc(Cl)c(Cl)c3)cc2)[nH]1`: the growth is 47.7%.
Consider `COc1ccc(/C(=N\N=C(N)N)c2ccc(Cl)cc2)cc1OC`, for which the growth was 44.9%.
The figure for `O=C(Cn1cc(-c2ccccc2)nn1)Nc1nc(-c2ccc(Cl)cc2)cs1` is 89.7%; for `COc1ccc(NC(=O)CCCCCCNC(=O)C(O)(O)C(F)(F)F)cc1` it is 11.3%; for `COc1cc2oc(-c3cccc(NC(=O)[C@@H](N)C(C)C)c3)cc(=O)c2c(OC)c1OC` it is 105%.
For the compound `CCO/C=N/C1=C(C#N)C(c2ccc(F)cc2)c2sc3c(CC)cccc3c2O1` (stereo not given), the growth was -19.1% (active).
The value for `O=C(/C=C/Nc1ccc(S(=O)(=O)O)cc1)c1ccc(F)cc1` was 102%.
The figure for `O=C1CC(=O)N2CSCN(C(c3ccccc3)c3nc4ncncc4[nH]3)C2=N1` (stereo not given) is 118%; for `O=[N+]([O-])c1ccc(-c2nnc(SCc3ccc(O)c4ncccc34)n2-c2ccccc2)cc1` it is 32.5%.
The value for `O=C(NNc1nc2cc(F)ccc2n2c(CN3CCC(O)C3)ccc12)c1cnccn1` (stereo not given) was -14.8% (active); that for `NC(N)=Nc1ccc(Oc2ccc(Nc3ccc(Cl)c(C(F)(F)F)c3)cc2)cc1` was -33.8% (active); that for `C=CCOc1cccc(/C=C2\SC(=S)N(C3CC(=O)N(c4ccc(Br)cc4)C3=O)C2=O)c1` (stereo not given) was 108%.
`O=C(c1ccc(Cl)cc1)C1[C@H](c2ccc(Cl)cc2)[C@@H](c2ccccc2)NC12C(=O)Nc1ccc(Br)cc12` (stereo not given in full): the growth is 22.3%.
The figure for `COc1cc(Cn2cc3c(c2)-c2onc(CN4CCCC4)c2CC3)cc(OC)c1OC` is 99%; for `CC(Nc1ncnc2ccc(-c3cnc(N)nc3)cc12)c1ccccc1` (stereo not given) it is 35.3%.
